Screening results (PubChem)
Abeta yeast res – A-beta toxicity reversal in yeast. Potency, µM (titrated, usually from 46.1 µM), most hits filed as activators. 0.063% of 410,000 active. yeast expressing A-beta42, growth rescue, OD600, 48 h; response scale: 0% DMSO, 100% iron-clioquinol control; note: potency is the fitted concentration of half-maximal effect; nearly all actives have a fitted effect of over 55% in size
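Growth rescue measured by 600 nm absorbance after 48 h yeast culture at 30 C with compound. Values normalized between DMSO and an equimolar ferric chloride plus clioquinol control.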
Akt phos inh – Akt phosphorylation inhibition; Neuro2A IGF-stimulated pAkt S473 HTRF, 20 min; stronger effect = lower value; activity change, % for hits at 50 µM; 0.32% of 360,000 active; in the data active = activity change below about -80%; inconclusive = mostly about -51% to -80%; note: % is set by controls: 0 for no effect and ±100 for the full control effect
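Neuro2A cells (4,500/well, DMEM with 0.5% FBS) were treated with compound at a single 50 µM final concentration, stimulated with 6 nM IGF for 20 min at 37 °C, and lysed. Phospho-Akt Ser473 was read by HTRF as 665/615 ratio ×10^4.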
aSyn yeast inh – inhibitors of alpha-synuclein toxicity in yeast; Yeast expressing alpha-synuclein, growth rescue, BacTiter-Glo, 24 h; Potency, µM (top dose mostly 46.1 µM), for the others: at the top dose growth rescue (activation), usual class: activators; 0.14% of 370,000 active; note: potency is the fitted concentration of half-maximal effect; % of control where 0% means no effect; nearly all actives have a fitted effect of over 65% in size
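Rescue of yeast growth: cells expressing toxic alpha-synuclein, induced in galactose at OD600 0.02, incubated with compound 24 h at 30 C. ATP luminescence quantified growth; inhibitors of toxicity appear as activators.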
FUS suppressor – suppressors of FUS proteinopathy in yeast; S. cerevisiae FUS-expressing, growth rescue, OD600, 24 h; Potency, µM (series often up to 76.6 µM), most hits filed as activators; 0.24% of 390,000 active; AID 1347120;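 note: potency is the fitted concentration of half-maximal effect; plate controls were DMSO vehicle for no effect and reference control for full effect; nearly all actives have a fitted effect of over 55% in size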
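FUS-expressing yeast, raffinose-pregrown, induced in 2% galactose minimal medium at OD 0.005; compounds in a dilution series, 24hr at 30C. Growth restoration read as absorbance at 600 nm. CP55940 positive control, DMSO negative.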
TDP-43 yeast inh – TDP-43 toxicity inhibition in yeast | TDP-43 expressing yeast growth rescue, BacTiter-Glo, 24 h | Potency, µM (series often up to 46.1 µM), for the others: top-dose growth rescue (activation), hits mostly activators | 1.8% of 410,000 active | AID 652104; note: potency is the fitted concentration of half-maximal effect; % of control where 0% means no effect; nearly all actives have a fitted effect of over 50% in size
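Galactose-induced TDP-43 yeast, OD600=0.02, compound pinned; 24 hr, 30 deg C; BacTiter-Glo luminescence for growth. Inhibitors of TDP-43 toxicity read as activators.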
Active calls of the source: *; i = inactive; ? = inconclusive; . = no result given; [ ] = dose if it differs, or a comment. An excerpt weighted towards active compounds, which were near 2.3% of everything screened. Unless noted, calls come from the whole dose curve; as a rule, active = well fitted curve in the direction sought with a large enough effect; inconclusive = small, poorly fitted or top-dose-only effect, or another doubt; inactive = no such curve, though single readings can be large; an effect the other way counts as inactive or inconclusive.

SMILES	Abeta yeast res	Akt phos inh	aSyn yeast inh	FUS suppressor	TDP-43 yeast inh
CC(C)Oc1ccc(C(=O)O)cc1	i	i	1.2%	i	12.6µM*
Cc1cccc(CCNC(=O)c2ccc3c(c2)nc2n3CCOC2)c1	i	.	.	i	18.4%
CC(=O)N(c1ccc2oc(=O)sc2c1)S(=O)(=O)c1cccs1	i	i	-1.7%	28.2µM*	25.0%
Cc1ccc(S(=O)(=O)N(CC(O)Cn2c3ccccc3c3ccccc32)c2cccc(C(N)=O)c2)cc1 (configuration not stated)	i	.	1.0%	i	7.0%
Cc1ccc(C(=O)NC2CCCCCC2)o1	i	-139.5%*	1.4%	i	19.1%
COc1ccc(-c2csc(C(C)(O)c3ccccc3)n2)cc1 (configuration not stated)	i	i	0.8%	i	26.9%
O=Cc1ccc(-c2cccc([N+](=O)[O-])c2)o1	i	i	-6.9%	i	24.6%
CCc1ccc(CNc2nc3nc(C)c(Cc4ccccc4)c(=O)n3[nH]2)cc1	i	.	.	i	11.7%
CCn1c(=O)n(CC)c2cc(S(=O)(=O)Nc3ccccc3C)c(C)cc21	i	-89.4%*	-1.2%	i	-21.0%
O=C(Nc1nc(-c2ccc(Cl)cc2Cl)cs1)C1CCCO1 (configuration not stated)	i	i	-6.7%	i	12.6µM*
CC(C)C[C@H](NC(=O)c1nc[nH]c1C(=O)NC1CCN(C(=O)OC(C)(C)C)CC1)C(=O)OC(C)(C)C	i	i	-2.5%	14.1µM*	1.6%
Cc1onc(-c2ccccc2)c1C(=O)NNC(=S)NC(=O)c1ccc2c(c1)OCO2	?	i	16.5%	i	-17.1%
CC(=O)Nc1cccc(/C(C)=N/NC(=S)NC(C)C)c1	i	i	-8.3%	i	-11.4%
CCOc1ccc(-c2c(C)nn3c(C)c(C(=O)Nc4cccc(Cl)c4C)cnc23)cc1OCC	i	.	.	i	18.8%
Cc1ccc2nc(COc3ccccc3NC(=O)c3ccccc3F)cc(=O)n2c1	i	.	.	i	4.0%
O=C(O)c1ccccc1C(c1ccc(O)cc1)c1ccc(O)cc1	i	i	-4.2%	i	-12.0%
O=C(Nc1nc2c(ccc3ccccc32)s1)c1ccco1	i	i	-1.3%	?	5.62µM*
COc1cccc(NC(=O)CCc2nnc3n(Cc4ccccc4Cl)c(=O)c4ccccc4n23)c1	i	.	.	i	14.9%
COc1ccc([C@H]2CC(=O)C=C(c3cccc(Cl)c3)C2)cc1	i	i	0.2%	i	17.8µM*
COc1ccc(C(CC(=O)Nc2cc(OC)c(OC)c(OC)c2)N2Cc3ccccc3C2=O)cc1 (configuration not stated)	i	.	.	i	-3.9%
CC(C)=CCC[C@](C)(O[C@@H]1O[C@H](CO[C@@H]2OC[C@@H](O)[C@H](O)[C@H]2O)[C@@H](O)[C@H](O)[C@H]1O)C1CC[C@]2(C)C1[C@H](O)CC1[C@@]3(C)CC[C@H](O[C@@H]4O[C@H](CO)[C@@H](O)[C@H](O)[C@H]4O)C(C)(C)C3CC[C@]12C (some centres not stated)	i	i	3.3%	15.8µM*	14.5%
CN(C)CCOC1c2ccccc2CCc2ccc3ccccc3c21 (configuration not stated)	i	i	?	i	15.8µM*
CCC(C(=O)c1ccc2ncccc2c1)c1ccccc1 (configuration not stated)	i	i	7.5%	i	14.1µM*
CC1CN(C(=O)c2ccccc2OCc2ccc(Cl)cc2Cl)CC(C)O1 (configuration not stated)	i	i	8.8%	i	28.2µM*
CCOc1ccc(OC(=O)c2cccnc2)cc1	i	i	-0.3%	i	15.8µM*
SMILES	Abeta yeast res	Akt phos inh	aSyn yeast inh	FUS suppressor	TDP-43 yeast inh
CCCOc1ccc(NC(=O)CC2C(=O)N(c3ccc(Cl)cc3)C(=O)N2CCc2ccncc2)cc1 (configuration not stated)	i	.	.	i	-9.4%
COc1ccc(-n2cnnc2SCC(=O)N2CCN(c3ccccc3)CC2)cc1	i	-107.6%*	5.5%	i	0.6%
Brc1ccc(-c2nnc(-c3cccnc3)o2)cc1	i	i	3.1%	i	10µM*
COc1ccc2c(c1)NC(=O)CC(c1ccccc1)=N2	i	i	-8.4%	i	14.1µM*
CCCCCCCCN1C(=O)[C@H](CC(=O)N2CCN(C(=O)OCC)CC2)C[C@@]2(C(=O)OCC)CCCC=C12	i	i	0.0%	?	25.1µM*
c1ccc(CN2CCN(c3ncnc4c3cnn4-c3ccccc3)CC2)cc1	i	.	.	i	5.3%
Cc1cccc(-c2nc3ccccc3n2Cc2ccccc2)c1	i	.	.	i	11.2µM*
C(=N\Nc1nc(N2CCOCC2)nc(N2CCOCC2)n1)/c1cccnc1	i	-81.9%*	0.6%	i	-14.4%
COc1cc(NC(=O)c2csc(N)n2)cc(C(=O)Nc2cccc(C(F)(F)F)c2)c1	i	i	-0.1%	?	31.6µM*
COc1ccc(C(=O)c2cn(Cc3cccc(C)c3)c3cc4c(cc3c2=O)OCCO4)cc1OC	i	.	.	?	17.9%
CCc1ccc(CNC(=O)CSc2c3c(nc4ccc(Cl)cc24)CCCC3)cc1	i	.	.	i	?
COc1ccc(/C=C2\COc3ccccc3C2=O)cc1OC	i	i	23.4%	i	2.82µM*
Cc1ncsc1CCOC(=O)C12CC3CC(CC(C3)C1)C2	i	i	-6.1%	i	20µM*
Cn1c(NCCN2CCCC2)nc2cc(-c3ccccc3)sc2c1=O	i	i	0.9%	i	6.8%
CCc1ccc(NC(=O)CSc2nc3ccsc3c(=O)n2C(C)CC)cc1 (configuration not stated)	i	.	.	i	20.1%
O=C(Nc1ccc2c(c1)OCO2)OC1CC2CC1[C@H]1CCCCN1[C@H]2Cc1ccccc1 (some centres not stated)	.	.	.	i	.
Cc1ccc(Cl)cc1N1CCN(C(=O)c2ccc(C)c(-n3c(C)nc4cccnc43)c2)CC1	i	.	.	22.4µM*	6.6%
O=C(c1ccccc1)C1CCN(C(=O)c2c(F)cccc2F)CC1	i	i	7.9%	i	11.2µM*
COC(=O)C1CCN(S(=O)(=O)c2cc3c4c(c2)C(C)C(=O)N4CCC3)CC1 (configuration not stated)	i	.	.	i	0.0%[9.22 µM]
Clc1ccc(CCNC(c2ccc(Cl)cc2)c2nnc(-c3ccccc3)o2)cc1 (configuration not stated)	i	.	.	i	17.0%
Cc1cccc(COC[C@H](CC(C)C)N2CCN(C(=O)c3ccc(C(C)(C)C)cc3)CCC2=O)c1	i	i	-26.4%	?	22.4µM*
COc1ccc(CCNC(=O)C(CC(C)C)N2Cc3ccccc3C2=O)c(OC)c1OC (configuration not stated)	i	.	.	i	13.1%
Cc1oc2ncn(CC(C)C)c(=O)c2c1C(=O)NCCCN1CCCCC1	i	.	.	i	10.0%
COc1ccccc1NC(=O)COc1cccnc1[N+](=O)[O-]	i	i	9.3%	i	7.94µM*
O=C(OCCCOc1ccc(F)cc1)c1ccc(O)cc1O	i	i	-11.2%	i	12.6µM*
Cc1ccc2c(c1)N(CC(=O)N1CCCc3ccccc31)C(=O)CO2	?	i	17.6%	.	?
CCOC(=O)N1CCc2c(sc3c2c(=O)n(Cc2ccccc2)c(=O)n3CC(=O)Nc2ccccc2F)C1	i	.	.	i	-0.2%
CCc1ccc(NC(=O)c2cc(C)nn2-c2ccccc2)cc1	i	i	-0.7%	i	15.8µM*
O=C(Nc1ccc(S(=O)(=O)N2CCOCC2)cc1)C1CCN(S(=O)(=O)c2ccc(F)cc2)CC1	i	i	-4.1%	?	14.1µM*
